Assay outcomes from PubChem.
Luc counter: Kinase-Glo luciferase inhibition (counter-screen); 0.28% of 200,000 active; AID 1379; Q27757; Kinase-Glo luciferase, ATP luminescence, 8 min; Potency, µM (top dose mostly 38.3 µM), for inactives: top-dose activity change, negative = inhibition, hits mostly inhibitors; note: % is set by controls: 0 for no effect and ±100 for the full control effect; nearly all actives have a fitted effect of over 60% in size
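Light output from Kinase-Glo luciferase with luciferin and 10 uM ATP in 50 mM imidazole pH 7.2, KCl, MgCl2, Tween 20, BSA; compound pin-delivered, 8-min ambient incubation, then luminescence read.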
SMN2 splice up: increases expression of the SMN2 splice variant; HEK293 SMN2-luciferase splicing reporter, luminescence, 30-36 h; Potency, µM (doses to about 46.1 µM), for the others: at the highest dose activity change, positive = activation, hits mostly activators; 2.8% of 210,000 active; AID 1458; note: % of control where 0% means no effect; nearly all actives have a fitted effect of over 55% in size
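HEK293 cells carry an SMN2 […]–luciferase reporter in which exon 7 inclusion puts luciferase in frame. Cells were plated 10-12 h before compound addition, then incubated 30-36 h at 37C. ONE-Glo luminescence was read; sodium butyrate at 4.5 mM final served as control.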
ELG1 genotoxic: genotoxicity induction in ELG1-luciferase HEK293T cells; HEK293T ELG1-luciferase reporter, luminescence, 16 h; 1.3% of 330,000 active; Potency, µM (doses to about 46 µM), without a hit: at the highest dose activity change, positive = activation, most hits filed as activators; note: % of control where 0% means no effect; nearly all actives have a fitted effect of over 60% in size
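Reporter readout depends on ELG1 protein level, which increases with genetic stress. After 16 hr compound exposure at 37 °C, luciferase activity was quantified using ONE-Glo.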
NPC1 prom act: activates the NPC1 promoter. Huh7 NPC1 promoter luciferase reporter, 24 h. 2.4% of 320,000 active. Potency, µM (doses to about 9.22 µM), without a hit: at the top dose activation, most hits filed as activators. AID 485313; note: % of control where 0% means no effect; nearly all actives have a fitted effect of over 60% in size
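Huh7 reporter cells (NPC1 promoter driving luciferase) are dosed with compound for 24 h at 37 °C, 5% CO2; luciferase detection reagent is then added and luminescence measured after 10 min at ambient temperature.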
Rab9 promoter act: Rab9 promoter activation; Potency, µM (series often up to 9.22 µM), without a hit: at the top dose activation, negative = inhibition, actives largely listed as activators; 2.8% of 320,000 active; Huh7 Rab9 promoter-luciferase reporter, luminescence, 24 h; AID 485297; note: % of control where 0% means no effect; nearly all actives have a fitted effect of over 60% in size
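Huh7 cells stably carrying a Rab9 promoter-luciferase reporter, 1500 cells per well in OP-MEM I with 10% FBS, treated with compound 24 hours at 37C. Luciferase activity read by luminescence after 10 minutes with Amplite reagent.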
FLuc modulator: firefly luciferase modulation, counter-screen for miR-21 project | purified FLuc, Km substrates, luminescence inhibition | Potency, µM (doses to about 57.5 µM), for inactives: at the highest dose activity change, negative = inhibition, actives largely listed as inhibitors | P08659 | 6.9% of 360,000 active;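 note: plate controls were vehicle for no effect and reference inhibitor for full effect; nearly all actives have a fitted effect of over 55% in size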
Target sequence (P08659 whole entry, looked up): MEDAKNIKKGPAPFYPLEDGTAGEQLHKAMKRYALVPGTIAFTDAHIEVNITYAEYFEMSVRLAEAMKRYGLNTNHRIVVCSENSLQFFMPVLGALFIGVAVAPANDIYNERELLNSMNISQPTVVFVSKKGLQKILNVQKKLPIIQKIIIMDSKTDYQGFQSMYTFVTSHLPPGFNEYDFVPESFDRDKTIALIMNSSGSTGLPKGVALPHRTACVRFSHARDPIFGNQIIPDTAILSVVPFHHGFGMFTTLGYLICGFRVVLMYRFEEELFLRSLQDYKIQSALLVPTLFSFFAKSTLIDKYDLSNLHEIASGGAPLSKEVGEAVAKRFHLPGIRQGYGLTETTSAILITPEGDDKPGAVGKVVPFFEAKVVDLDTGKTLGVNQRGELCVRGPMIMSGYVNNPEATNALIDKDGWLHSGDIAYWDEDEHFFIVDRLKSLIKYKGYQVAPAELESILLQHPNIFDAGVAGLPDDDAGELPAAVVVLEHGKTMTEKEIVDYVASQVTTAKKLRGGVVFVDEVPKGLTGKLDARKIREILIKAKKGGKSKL
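Purified P. pyralis luciferase, 10 nM final, with Km-level 10 uM D-luciferin and 10 uM ATP in 50 mM Tris acetate pH 7.5, 10 mM Mg acetate, 0.01% Tween-20, 0.05% BSA; 6-point qHTS titration about 60 µM downward; luminescence read.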
* = called active by the depositor; u = inconclusive; x = no result shown; ! = not active in a repeat; [ ] = another dose, or the depositor's remark. In the library only some 7.3% were active in any assay of this set; here they are far more common. Calls come from the whole dose curve; as a rule, active = well fitted curve in the direction sought with a large enough effect; inconclusive = small, poorly fitted or top-dose-only effect, or another doubt; inactive = no such curve, though single readings can be large; an effect the other way counts as inactive or inconclusive. Potency is the fitted concentration of half-maximal effect.

SMILES	Luc counter	SMN2 splice up	ELG1 genotoxic	NPC1 prom act	Rab9 promoter act	FLuc modulator
CS(=O)(=O)C1=NSC2=NC(=O)/C(=C\c3ccc(OC(=O)c4ccco4)cc3)C(=N)N21	x	x	-3%	8%	17%	24µM*
CCc1c2c(nc3cccc(OC)c13)OC(CC)C2 (configuration not stated)	-2%	2%	x	x	x	x
COc1ccc(NC(=O)CSc2nc(N)c3cc4c(nc3n2)CCCC4)cc1	-18%	22µM*	13%	19%	u	1.5µM*
O=C(NC(=S)Nc1ccc2c(c1)OCCO2)c1ccc(F)cc1Cl	-1%	13µM*	u	25%	27%	13µM*
CC(=O)NCCCNc1ccc([N+](=O)[O-])cc1	5%	u	2%	15%	16%	19µM*
COc1cccc(-c2cc(C(=O)Nc3cccc(O)c3)no2)c1	-17%	8%	u	u	u	0.43µM*
CCN(CC)CCCNc1oc(-c2ccc(OC)cc2)nc1C#N	x	x	x	x	x	-2%
O=C(Nc1nnc(-c2ccc3c(c2)OCCO3)o1)c1ccc(Cc2ccccc2)cc1	0%	-17%	-11%	2%	-7%	-2%
Cc1ccc2cc(/C=N/NC(=O)c3ccc(F)cc3)c(Cl)nc2c1	2%	-22%	u	-3%	0%	-2%
COC(=O)c1ccccc1NC(=O)CSc1cc(-c2ccccc2)nc(C)n1	x	x	x	x	x	3%
COc1ccc2c(c1)O[C@H](c1ccc3c(c1)OCO3)[C@@H](OC(=O)NCc1ccco1)C2=O	0%	-1%	x	x	x	x
Cc1cc(=O)n2nc(N(C)CC(=O)NCc3ccc(Cl)cc3)sc2n1	x	2%	x	x	x	-5%
CC(C)(C)C(=O)N1CCN(c2nc3ccccc3s2)CC1	x	x	16%[9.26 µM]	2.5µM*	u	15µM*
COc1ccc(Br)c(C(=O)Nc2nc3ccccc3[nH]2)c1	x	x	24%	u	u	-12%
CCCCNC(=O)Nc1ccccc1C(=O)Nc1ccc(OC)cc1	-3%	13%	8%	2%	13%	11µM*
CN(C)c1ccc(CC(=O)c2nc3ccccc3s2)cc1	-2%	-6%	u	u	2.5µM*	8.5µM*
COc1ccc(-c2cc(=O)c3ccccc3s2)cc1	u	4µM*	2.3µM*	1.4µM*	0.89µM*	1.1µM*
CC(NC(=O)c1cc(COc2ccccc2)on1)c1nccs1 (configuration not stated)	x	x	8.2µM*	1.4µM*	1.4µM*	4.8µM*
Cc1ccc(SC(C)c2nc(-c3ccncc3)no2)cc1 (configuration not stated)	1%	-45%	23%	1%	-5%	-3%
COc1cc(CNCCSc2nnnn2C)ccc1OCc1ccccc1C	x	-18%	x	x	x	-2%
COc1cccc2cc(C(=O)Nc3ccccc3C)/c(=N/O)oc12	x	x	u	u	17%[1.84 µM]	6.7µM*
Cc1nc2ccc(S(=O)(=O)NC(CC(C)C)C(=O)NCc3ccc(Cl)cc3)cc2s1 (configuration not stated)	x	-9%	x	x	x	-2%
O=C(O)c1cccc(-n2c(/C=C/c3ccccc3)nc3ccccc3c2=O)c1	x	x	2%	-6%	1%	u
CC(C)(C)C(=O)OC/C(N)=N/OC(=O)c1ccc(Cl)cc1	x	x	2%	-5%	-1%	u
O=C(Nc1ccc2c(c1)oc1ccccc12)c1ccc2c(c1)OCO2	0%	11%	u	u	u	u
SMILES	Luc counter	SMN2 splice up	ELG1 genotoxic	NPC1 prom act	Rab9 promoter act	FLuc modulator
CC(=O)c1cccc(NC(=S)NC(=O)c2ccccc2Br)c1	-2%	-4%	1%	6%	1%	17µM*
Cc1ccc(CN(C(=O)COc2ccc(Cl)cc2Cl)C2CCS(=O)(=O)C2)o1 (configuration not stated)	x	-7%	x	x	x	3%
CN1CCN(/N=C/c2ccc(OCc3ccccc3)cc2)CC1	x	x	u	3.5µM*	2.8µM*	9.5µM*
O=C(Nc1nn[nH]n1)c1cccc(Oc2ccccc2)c1	0%	-2%	-1%	1%	-7%	-1%
CC1=NN(c2ccccc2)C(=O)/C1=C/C=C/c1ccc(N(C)C)cc1	13µM*	-19%	-8%	2%	6%	4.8µM*
CCn1ccc2cc(S(=O)(=O)N3CCCN(C(=O)Nc4ccc(C)cc4Cl)CC3)ccc21	x	x	x	x	x	-13%
Cc1ccccc1CCNC(=O)c1ccc(NC(=O)N2CC(C)Sc3ccccc32)cc1 (configuration not stated)	x	15%	x	x	x	-11%
O=C(Nc1ccc(-c2nc3ccccc3o2)cc1)c1cccnc1	-7%	8.9µM*	u	2.2µM*	1.6µM*	2.7µM*
CCC(C)c1ccc(NC(=O)CSc2nncn2N)cc1 (configuration not stated)	-1%	-11%	u	16%	6%	u
COC1=C(C(=O)c2ccccc2)C(=O)C2(CC=C(C)C)C[C@H](C(=O)OCC(F)(F)F)C(C)(C)[C@@]1(CC=C(C)C)C2=O (tested in a mixture with another compound)	3%	-10%	x	x	x	x
COC(=O)c1cccc(NC(=O)c2nsc3ccccc23)c1	x	u	x	x	x	0.95µM*
COc1ccc(-c2cc3cc(OC)c(OC)cc3cn2)cc1	x	x	13%	x	x	x
CCOC(=O)c1sc(NC(=O)Nc2ccc(Cl)cc2)nc1C	-1%	u	2%	4µM*	u	2.7µM*
Cc1ccccc1NCc1nc2ccccc2n1CCOc1ccccc1	x	18µM*	x	x	x	9.5µM*
CC(C)Sc1nc(SCC(=O)NCc2ccco2)c2c3c(sc2n1)COC(C)(C)C3	2%	-1%	u	7%	13%	9.5µM*
CCc1n[n+](CC(=O)c2ccccc2)c(N)s1	10µM*	4µM*	u	0.32µM*	0.5µM*	2.4µM*
O=C(CN1C(=O)c2ccccc2S1(=O)=O)c1ccccc1Cl	x	x	-17%	-18%	u	3µM*
COc1ccc(Cn2c(C(=O)O)c(CNCc3ccc(SC)cc3)c3ccc(OC)cc32)cc1	x	x	x	x	x	-3%
Cc1ccc2ncc3c(-c4ccccc4)nn(CC(=O)NC4CCCCC4)c3c2c1	x	x	x	x	x	-4%
COc1ccc(-c2nc(CSCC(=O)NCc3ccc4c(c3)OCO4)c(C)o2)cc1	17%	-17%	-6%	-1%	1%	27µM*
Cc1cccc(C)c1Nc1c(-c2ccccc2Cl)nc2cnccn12	x	10%	x	x	x	-6%
CCCOc1ccc(C(=O)Nc2ccc3oc(-c4ccc5ccccc5c4)nc3c2)cc1	x	-18%	x	x	x	6%
O=C(NCc1cccnc1)c1ccc(COc2ccc3c(c2)CCC3)o1	1%	-52%	-8%	4%	-1%	u
Nn1c(SCC(=O)NC(=O)Nc2ccc3c(c2)OCCO3)nnc1C1CC1	-3%	u	14%	21%	u	19µM*
O=C(Nc1nc(=O)n(C(=O)C2CC2)s1)c1ccccc1	0%	0%	-3%	-5%	1%	u
CCCCOc1ccc(-c2cnc3ccccc3n2)cc1	-12%	1.4µM*	u	0.4µM*	0.45µM*	0.43µM*
Cc1ccc(CC(=O)Nc2nc3ccccc3s2)cc1	-1%	6%	3%	u	u	19µM*
